PubChem BioAssay (NCATS)
Results filed as inconclusive are left out. Calls of active or inactive are those of the source. The call rests on the fitted dose curve; in most records, active means well fitted curve in the direction sought with a large enough effect; inconclusive means small, poorly fitted or top-dose-only effect, or another doubt; inactive means no such curve, though single readings can be large; an effect the other way counts as inactive or inconclusive.

Columns and labels:
[1] = target: Rap guanine nucleotide exchange factor 3 (Homo sapiens) (UniProt O95398); test: Confirmatory qHTS for antagonist of cAMP-regulated guanine nucleotide exchange factor 3 (EPAC1) (AID 1645880); further: nearly all actives have a fitted effect of over 55% in size; further: potency means the concentration at half of the fitted maximal effect
How it was run: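 Nucleotide exchange uses 100 nM EPAC1, 250 nM RAP1B-BODIPY-GDP and 50 uM GDP, with compounds in a concentration-titration series. After 5 min at room temperature, fluorescence (480 nm ex/540 nm em) is read every 5 min for 30 min. Data are normalized to control ATA and DMSO.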

[2] = target: Rap guanine nucleotide exchange factor 3 (Homo sapiens) (UniProt O95398); test: Confirmatory qHTS for agonist of cAMP-regulated guanine nucleotide exchange factor 3 (EPAC1) (AID 1645881); further: nearly all actives have a fitted effect of over 75% in size; further: potency means the concentration at half of the fitted maximal effect;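 on activation: EPAC1 catalysed release of BODIPY-GDP from Rap1B seen as fluorescence loss; 100% = effect of cAMP agonist control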
[3] = target: Rap guanine nucleotide exchange factor 4 (Homo sapiens) (UniProt Q8WZA2); test: Confirmatory qHTS for agonist of cAMP-regulated guanine nucleotide exchange factor 4 (EPAC2) (AID 1645884);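 further: nucleotide exchange releases bodipy-GDP from Rap1 and this lowers its fluorescence; nearly all actives have a fitted effect of over 65% in size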; further: potency means the concentration at half of the fitted maximal effect; on activation: on the % scale 0 is the no-effect control and ±100 the full control effect
[4] = target: Rap guanine nucleotide exchange factor 4 (Homo sapiens) (UniProt Q8WZA2); test: Confirmatory qHTS for antagonist of cAMP-regulated guanine nucleotide exchange factor 4 (EPAC2) (AID 1645885); further: nearly all actives have a fitted effect of over 25% in size; further: potency means the concentration at half of the fitted maximal effect; on activity change, negative = inhibition: on the % scale 0 is the no-effect control and ±100 the full control effect
[5] = target: Rap guanine nucleotide exchange factor 3 (Homo sapiens) (UniProt O95398); test: Counterscreen qHTS for antagonist of cAMP-regulated guanine nucleotide exchange factor 3 (EPAC1) (AID 1645888);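 further: fluorescence loss as bound BODIPY-GDP is released from Rap1B; % of control where 0% means no effect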
How it was run: (§1)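 Rap1B–BODIPY-GDP (250 nM) with 50 uM GDP; compounds pin-transferred to 9.74 nM–152 uM final (activator) or from 7.32 nM upwards (inhibitor). Fluorescence Ex/Em 480/540 nm read at 5 and 30 min, then after adding cAMP or buffer, at room temperature.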

[6] = target: Rap guanine nucleotide exchange factor 3 (Homo sapiens) (UniProt O95398); test: Counterscreen qHTS for agonist of cAMP-regulated guanine nucleotide exchange factor 3 (EPAC1) (AID 1645889); further: nearly all actives have a fitted effect of over 40% in size; further: potency means the concentration at half of the fitted maximal effect; on activation: % of control where 0% means no effect
How it was run: as §1

Rap guanine nucleotide exchange factor 4 (Homo sapiens), sequence (Q8WZA2 whole entry, looked up): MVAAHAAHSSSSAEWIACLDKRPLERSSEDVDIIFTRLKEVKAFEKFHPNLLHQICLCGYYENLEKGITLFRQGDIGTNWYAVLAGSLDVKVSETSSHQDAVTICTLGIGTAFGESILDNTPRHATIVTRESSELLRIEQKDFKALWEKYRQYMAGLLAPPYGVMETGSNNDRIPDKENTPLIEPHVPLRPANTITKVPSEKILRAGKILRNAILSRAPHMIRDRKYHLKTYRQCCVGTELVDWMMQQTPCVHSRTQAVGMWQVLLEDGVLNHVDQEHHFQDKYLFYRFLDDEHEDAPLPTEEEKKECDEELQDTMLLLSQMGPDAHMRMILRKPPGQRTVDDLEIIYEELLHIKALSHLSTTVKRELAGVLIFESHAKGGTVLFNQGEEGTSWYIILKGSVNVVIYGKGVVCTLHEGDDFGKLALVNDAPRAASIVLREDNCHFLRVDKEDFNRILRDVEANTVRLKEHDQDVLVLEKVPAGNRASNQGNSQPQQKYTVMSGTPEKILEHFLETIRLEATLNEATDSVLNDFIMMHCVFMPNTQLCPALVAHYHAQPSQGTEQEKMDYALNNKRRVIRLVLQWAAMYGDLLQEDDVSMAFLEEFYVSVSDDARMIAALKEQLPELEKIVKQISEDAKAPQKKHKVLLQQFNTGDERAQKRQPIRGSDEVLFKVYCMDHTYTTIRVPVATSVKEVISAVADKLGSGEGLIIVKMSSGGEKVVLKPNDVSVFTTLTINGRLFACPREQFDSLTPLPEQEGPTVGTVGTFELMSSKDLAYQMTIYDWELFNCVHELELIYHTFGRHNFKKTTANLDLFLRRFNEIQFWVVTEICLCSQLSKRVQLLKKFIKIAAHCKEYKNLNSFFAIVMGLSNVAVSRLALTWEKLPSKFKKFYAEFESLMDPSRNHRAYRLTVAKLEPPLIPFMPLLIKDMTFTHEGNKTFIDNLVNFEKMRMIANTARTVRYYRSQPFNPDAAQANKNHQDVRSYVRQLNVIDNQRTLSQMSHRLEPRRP
Rap guanine nucleotide exchange factor 3 (Homo sapiens), sequence (O95398 whole entry, looked up): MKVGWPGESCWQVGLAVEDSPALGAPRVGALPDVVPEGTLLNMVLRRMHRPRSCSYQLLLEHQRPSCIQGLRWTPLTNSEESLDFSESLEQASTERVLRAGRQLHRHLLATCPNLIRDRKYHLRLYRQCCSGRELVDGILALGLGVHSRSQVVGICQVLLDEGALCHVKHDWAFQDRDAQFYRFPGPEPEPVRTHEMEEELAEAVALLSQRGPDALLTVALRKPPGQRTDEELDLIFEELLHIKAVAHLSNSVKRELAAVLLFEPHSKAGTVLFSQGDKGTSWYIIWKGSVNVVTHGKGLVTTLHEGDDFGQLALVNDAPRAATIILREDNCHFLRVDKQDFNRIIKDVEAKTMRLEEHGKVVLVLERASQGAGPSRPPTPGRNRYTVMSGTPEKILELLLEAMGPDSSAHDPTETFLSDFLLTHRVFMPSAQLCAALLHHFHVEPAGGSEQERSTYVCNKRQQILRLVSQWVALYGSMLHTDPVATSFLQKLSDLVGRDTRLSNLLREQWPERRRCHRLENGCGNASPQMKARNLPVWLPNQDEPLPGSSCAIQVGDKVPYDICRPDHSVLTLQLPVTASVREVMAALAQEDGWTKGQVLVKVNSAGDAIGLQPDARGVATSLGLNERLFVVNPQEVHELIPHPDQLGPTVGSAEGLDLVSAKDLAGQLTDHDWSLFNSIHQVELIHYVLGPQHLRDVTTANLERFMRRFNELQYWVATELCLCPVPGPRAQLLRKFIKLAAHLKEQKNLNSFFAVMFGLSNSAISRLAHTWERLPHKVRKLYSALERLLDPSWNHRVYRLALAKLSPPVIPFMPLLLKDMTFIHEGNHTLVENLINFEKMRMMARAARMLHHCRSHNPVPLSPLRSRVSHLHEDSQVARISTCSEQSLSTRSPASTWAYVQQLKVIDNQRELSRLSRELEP

C/C(=C\c1ccco1)CN1CCN(Cc2ccc(C)o2)C(CCO)C1 (stereo not given)
inactive: Potency [1] | Potency [2] | Potency [3] | Potency [4] | Potency [5] | Potency [6]

CC1CN(C(=O)COC(=O)COc2ccc(C#N)cc2)CC(C)O1 (stereo not given)
inactive: Potency [1] | Potency [2] | activation [3] -1.51% [at 17.1 µM, percent relative to cAMP agonist control] | Potency [4] | activity change, negative = inhibition [5] -3.73% [at 30.8 µM] | activation [6] 1.53% [at 30.8 µM]

C=CCc1ccccc1Oc1cc(OC)nc(N)n1
inactive: Potency [1] | Potency [2] | activation [3] -1.65% [at 17.1 µM, percent relative to cAMP agonist control] | Potency [4] | activity change, negative = inhibition [5] -22.4% [at 30.8 µM] | activation [6] -1.76% [at 30.8 µM]

COc1cc(/C=C2/C(=O)NN(c3ccc(C)c(Cl)c3)C2=O)cc([N+](=O)[O-])c1O
inactive: Potency [2] | Potency [3] | Potency [4] | Potency [5] | Potency [6]
active: Potency [1] 8.49 µM

CCc1cccc2sc(NC(=O)c3ccc(N4C(=O)CCC4=O)cc3)nc12
inactive: Potency [1] | Potency [2] | Potency [3] | Potency [4] | Potency [5] | Potency [6]

COc1ccc(-c2c(-c3ccccc3OC)oc3ccccc23)cc1F
active: Potency [4] 6.75 µM
inactive: Potency [1] | Potency [2] | Potency [3] | Potency [5] | Potency [6]

Cc1ccc(Cl)cc1NC(=O)c1ccccc1OCC(=O)Nc1ccc(Cl)cc1
inactive: Potency [1] | Potency [2] | activation [3] 0.829% [at 17.1 µM, percent relative to cAMP agonist control] | Potency [4] | activity change, negative = inhibition [5] -9.99% [at 30.8 µM] | activation [6] 12.9% [at 30.8 µM]

COc1ccccc1NC(=O)COC(=O)c1ccc([N+](=O)[O-])s1
active: Potency [1] 21.3 µM
inactive: Potency [2] | Potency [3] | Potency [4] | Potency [5] | Potency [6]

COc1ccc(-c2oc3cccnc3c2C#CCO)cc1
inactive: Potency [1] | Potency [2] | Potency [3] | Potency [4] | Potency [5] | Potency [6]

CCCCCCNC(=O)c1cc(-c2ccco2)nc2ccccc12
active: Potency [1] 22.4 µM
inactive: Potency [2] | activation [3] 3.51% [at 17.1 µM, percent relative to cAMP agonist control] | Potency [4] | activity change, negative = inhibition [5] -13.3% [at 30.8 µM] | activation [6] 27.4% [at 30.8 µM]

CC(C)c1ccc(N(C(=O)c2csnn2)C(C(=O)NC(C)(C)C)c2cccnc2)cc1 (stereo not given)
inactive: Potency [1] | Potency [2] | Potency [3] | Potency [4] | Potency [5] | Potency [6]

CC[n+]1c(/C=C/C=C/N(C(C)=O)c2ccccc2)sc2cc(OC)ccc21
inactive: Potency [1] | Potency [4] | Potency [5]
active: Potency [2] 100 µM | Potency [3] 112 µM | Potency [6] 50.1 µM

N#C/C(=C\c1cn(Cc2ccc(C#N)cc2)c2ccccc12)C(=O)NCc1cccs1
inactive: Potency [1] | Potency [2] | activation [3] 8.48% [at 17.1 µM, percent relative to cAMP agonist control] | Potency [4] | activity change, negative = inhibition [5] 7.4% [at 30.8 µM] | activation [6] 15.9% [at 30.8 µM]

COc1ccccc1/C=C/C=C1\Oc2c(ccc(O)c2CN(C)C)C1=O
active: Potency [2] 89.1 µM | Potency [3] 112 µM | Potency [6] 63.1 µM
inactive: Potency [1] | Potency [4] | Potency [5]

CC1=C(C(=O)NC2CCC(C)CC2)C2(CCC(C)CC2)OC1=O (stereo not given)
inactive: Potency [1] | Potency [2] | activation [3] 1.07% [at 17.1 µM, percent relative to cAMP agonist control] | Potency [4] | activity change, negative = inhibition [5] -11.5% [at 30.8 µM] | activation [6] -0.546% [at 30.8 µM]

COc1ccc(C/C(C)=N/NC(=O)c2cccnc2)cc1
inactive: Potency [1] | Potency [2] | activation [3] -0.201% [at 17.1 µM, percent relative to cAMP agonist control] | Potency [4] | activity change, negative = inhibition [5] -16% [at 30.8 µM] | activation [6] 7.53% [at 30.8 µM]

C/C=C/C(=O)N1c2ccc(C)cc2C(C)=CC1(C)C
inactive: Potency [1] | Potency [2] | Potency [3] | Potency [4] | Potency [5] | Potency [6]

Cc1cc(NCc2ccco2)n2c(nc3ccccc32)c1C#N
inactive: Potency [1] | Potency [2] | Potency [3] | Potency [4] | Potency [5] | Potency [6]

Cc1nc(N)sc1C(=O)N1N=N1
inactive: Potency [1] | Potency [2] | Potency [3] | Potency [4] | Potency [5] | Potency [6]

CCCCCN(C(=O)CCC(=O)OCc1ccc(C(C)C)cc1)c1c(N)n(CCCC)c(=O)[nH]c1=O
inactive: Potency [1] | Potency [2] | Potency [3] | Potency [4] | Potency [5] | Potency [6]

COc1ccc(OC)c(/C=C2\SC(=S)N(NS(=O)(=O)c3ccccc3)C2=O)c1
active: Potency [1] 23.9 µM | Potency [4] 33.8 µM
inactive: Potency [2] | Potency [3] | Potency [5] | Potency [6]

Cc1onc(-c2c(F)cccc2Cl)c1C(=O)Oc1ccccc1
inactive: Potency [1] | Potency [2] | activation [3] 1.99% [at 17.1 µM, percent relative to cAMP agonist control] | Potency [4] | activity change, negative = inhibition [5] -3.3% [at 30.8 µM] | activation [6] 7.91% [at 30.8 µM]

COCCNC(=O)c1ccc2c(c1)N(Cc1ccc(C(F)(F)F)cc1)C(=O)c1ccccc1S2
inactive: Potency [1] | Potency [2] | Potency [3] | Potency [4] | Potency [5] | Potency [6]

Cc1[nH]n(-c2ccccc2)c(=O)c1C(c1cc(Cl)ccc1O)c1c(C)[nH]n(-c2ccccc2)c1=O
inactive: Potency [2] | Potency [3] | Potency [4] | Potency [5]
active: Potency [1] 75.7 µM | Potency [6] 2.51 µM

COc1ccc(CN2C(=O)c3cccnc3C2Nc2cc(Cl)c(OC)cc2OC)cc1 (stereo not given)
inactive: Potency [2] | Potency [3] | Potency [4] | Potency [5] | Potency [6]
active: Potency [1] 75.7 µM

Cc1ccc(C2(C)NC(=O)N(CC(=O)Nc3ccccc3N3CCCCC3)C2=O)cc1 (stereo not given)
inactive: Potency [1] | Potency [2] | Potency [3] | Potency [4] | Potency [5] | Potency [6]

COc1ccccc1CNC(=O)CCCn1nc(C)c2c(C)n(-c3ccc(C)cc3)nc2c1=O
inactive: Potency [1] | Potency [2] | Potency [3] | outcome [4] inactive [at 12.7 µM] | Potency [5] | Potency [6]

CN(Cc1ccccc1)S(=O)(=O)c1ccc(Cl)c(C(=O)NCc2ccncc2)c1
inactive: Potency [1] | Potency [2] | Potency [3] | Potency [4] | Potency [5] | Potency [6]

CC(OC(=O)CCN1C(=O)C2CC=CCC2C1=O)C(=O)Nc1cccc(C#N)c1 (stereo not given)
inactive: Potency [1] | Potency [2] | activation [3] 3.57% [at 17.1 µM, percent relative to cAMP agonist control] | Potency [4] | activity change, negative = inhibition [5] -8.99% [at 30.8 µM] | activation [6] 3.18% [at 30.8 µM]

O=C(CSc1nc2c([nH]c3ccccc32)c(=O)n1-c1ccccc1F)Nc1cccc(Cl)c1
inactive: Potency [1] | Potency [2] | Potency [3] | Potency [4] | Potency [5] | Potency [6]

CC1CC(C)CN(c2nc3c(c(=O)n(C)c(=O)n3C)n2CCSc2ncccn2)C1 (stereo not given)
inactive: Potency [1] | Potency [2] | activation [3] 0.98% [at 17.1 µM, percent relative to cAMP agonist control] | Potency [4] | activity change, negative = inhibition [5] 1.05% [at 30.8 µM] | activation [6] 6.66% [at 30.8 µM]

CCOc1c(O)ccc(/C=C2\SC(=S)NC2=O)c1[N+](=O)[O-]
inactive: Potency [2] | Potency [3] | Potency [4] | Potency [5] | Potency [6]
active: Potency [1] 37.9 µM

CN(C)S(=O)(=O)N1CCN(S(=O)(=O)N(C)C)CC1
inactive: Potency [1] | Potency [2] | activation [3] 5.89% [at 17.1 µM, percent relative to cAMP agonist control] | Potency [4] | activity change, negative = inhibition [5] -14.8% [at 30.8 µM] | activation [6] 1.25% [at 30.8 µM]

CCN1C(=O)/C(=C/C=C2/SCCN2C)SC1=S
inactive: Potency [1] | activation [3] 20% [at 17.1 µM, percent relative to cAMP agonist control] | Potency [4] | activity change, negative = inhibition [5] 0.532% [at 30.8 µM]
active: Potency [2] 79.4 µM | Potency [6] 11.2 µM

c1ccc(-c2nnc3sc(CN4CCC5(CC4)OCCO5)cn23)cc1
inactive: Potency [1] | Potency [2] | Potency [3] | Potency [4] | Potency [5] | Potency [6]

CCOc1cc(C2C3=C(CC(C)(C)CC3=O)N(CCOC)C3=C2C(=O)CC(C)(C)C3)ccc1O
inactive: Potency [1] | Potency [2] | Potency [3] | Potency [4] | Potency [5] | Potency [6]

CC(=O)Nc1ccc(CNc2nc3cc(-c4ccsc4)sc3c(=O)n2C)cc1
inactive: Potency [1] | Potency [2] | activation [3] -3.78% [at 17.1 µM, percent relative to cAMP agonist control] | Potency [4] | activity change, negative = inhibition [5] 16% [at 30.8 µM] | activation [6] 36.9% [at 30.8 µM]

C#CCOc1ccc(/C=C2/C(=O)N(c3cccc(C(=O)O)c3)N=C2C)cc1OC
inactive: Potency [1] | Potency [2] | activation [3] 5.95% [at 17.1 µM, percent relative to cAMP agonist control] | Potency [4] | activity change, negative = inhibition [5] 6.78% [at 30.8 µM] | activation [6] 10.5% [at 30.8 µM]

CC(C)CC1C(=O)N(Cc2cn(CCC3OCCCO3)nn2)CCS(=O)(=O)N1Cc1ccc(-c2ccccc2)cc1 (stereo not given)
inactive: Potency [1] | Potency [2] | Potency [3] | Potency [4] | Potency [5] | Potency [6]

COc1ccccc1/C=C1\SC(=S)N(NS(=O)(=O)c2ccc(C)cc2)C1=O
inactive: Potency [2] | activation [3] 1.14% [at 17.1 µM, percent relative to cAMP agonist control] | Potency [4] | activity change, negative = inhibition [5] 2.6% [at 30.8 µM] | activation [6] -16.6% [at 30.8 µM]
active: Potency [1] 12.6 µM
